Common to all, as to assay: protein-binding microarray (PBM); PBM: ~300 nM protein, 6 mM HEPES pH 7.8, 80 mM KCl, 0.5 mM EDTA, 0.5 mM EGTA, 6% glycerol, 35 ng/ul poly-dIdC, 1% milk, 1 h, room temperature; Ap Aiptasia and Nv Nematostella (sea anemones) / Co Capsaspora / Aq Amphimedon (sponge) / Dm Drosophila / Hu human; RHD is the Rel homology domain; high values mean tight binding
Holding throughout (conditions): dsDNA, one strand shown

One experiment has as its target T1, GST-Ap-NF-kB RHD (Exaiptasia pallida (Aiptasia), UniProt A0A913YAJ5 2-422).
T1 sequence: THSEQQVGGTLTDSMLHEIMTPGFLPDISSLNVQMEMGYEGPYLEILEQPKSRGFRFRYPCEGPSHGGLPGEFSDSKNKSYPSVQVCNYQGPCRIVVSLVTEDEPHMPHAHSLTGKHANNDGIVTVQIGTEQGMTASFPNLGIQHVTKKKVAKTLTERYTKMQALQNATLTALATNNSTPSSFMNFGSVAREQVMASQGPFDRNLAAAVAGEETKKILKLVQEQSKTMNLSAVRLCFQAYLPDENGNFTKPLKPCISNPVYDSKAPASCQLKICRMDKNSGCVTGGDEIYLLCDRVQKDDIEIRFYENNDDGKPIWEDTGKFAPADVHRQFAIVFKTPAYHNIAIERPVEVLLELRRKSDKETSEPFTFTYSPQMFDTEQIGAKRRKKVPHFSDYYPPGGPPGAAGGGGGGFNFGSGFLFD

The target in experiment [1] is T2, GST-Nv-NF-kB (Cys allele) (Nematostella vectensis, UniProt E5G601 2-411).
T2 sequence: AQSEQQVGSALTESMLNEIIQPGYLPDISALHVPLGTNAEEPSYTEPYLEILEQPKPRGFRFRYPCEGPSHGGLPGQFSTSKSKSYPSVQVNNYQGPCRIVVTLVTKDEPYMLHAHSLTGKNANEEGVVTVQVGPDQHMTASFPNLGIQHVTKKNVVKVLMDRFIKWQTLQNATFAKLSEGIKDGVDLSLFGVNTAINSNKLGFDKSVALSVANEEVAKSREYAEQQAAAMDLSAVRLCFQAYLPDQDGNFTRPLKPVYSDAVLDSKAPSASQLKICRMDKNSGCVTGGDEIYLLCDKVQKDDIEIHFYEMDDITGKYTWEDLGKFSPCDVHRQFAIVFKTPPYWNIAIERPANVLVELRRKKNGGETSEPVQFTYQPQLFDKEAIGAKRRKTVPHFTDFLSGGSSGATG

The target of another experiment is T3, GST-Dm-Relish (Drosophila melanogaster, UniProt Q94527 99-473).
T3 sequence: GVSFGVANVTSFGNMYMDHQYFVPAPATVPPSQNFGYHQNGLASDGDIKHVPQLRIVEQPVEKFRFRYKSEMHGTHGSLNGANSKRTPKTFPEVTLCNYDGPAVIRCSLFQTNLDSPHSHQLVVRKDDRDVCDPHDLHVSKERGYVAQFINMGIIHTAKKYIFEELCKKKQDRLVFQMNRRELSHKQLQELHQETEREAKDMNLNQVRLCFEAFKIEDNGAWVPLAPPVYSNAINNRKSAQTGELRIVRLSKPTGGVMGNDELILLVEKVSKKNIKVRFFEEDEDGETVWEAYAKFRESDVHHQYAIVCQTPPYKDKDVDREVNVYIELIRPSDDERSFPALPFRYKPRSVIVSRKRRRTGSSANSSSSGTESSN

A further experiment addresses T4, GST-Aq-NF-kB (Amphimedon queenslandica, UniProt A9Y5G7 2-389).
T4 sequence: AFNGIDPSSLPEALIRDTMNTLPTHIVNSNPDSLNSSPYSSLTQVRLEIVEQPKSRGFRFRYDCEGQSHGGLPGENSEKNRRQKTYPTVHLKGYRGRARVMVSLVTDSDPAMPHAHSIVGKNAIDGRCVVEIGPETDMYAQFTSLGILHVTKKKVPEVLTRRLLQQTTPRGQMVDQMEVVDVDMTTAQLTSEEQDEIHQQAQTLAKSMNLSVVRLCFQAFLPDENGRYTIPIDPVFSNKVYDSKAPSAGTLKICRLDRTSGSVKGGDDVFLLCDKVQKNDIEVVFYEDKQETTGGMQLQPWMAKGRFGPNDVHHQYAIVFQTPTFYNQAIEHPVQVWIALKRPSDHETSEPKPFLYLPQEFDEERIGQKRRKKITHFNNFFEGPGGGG

Regarding “CCGATTAACATCAGGAGTTTACCTGATGTTAATCGGGTCTTGATTCGCTTGACGCTGCTG”, the binding signal in the experiment with GST-Ap-NF-kB RHD turned out to be 1.12 z-score; in experiment [1] it was 1.18 z-score; with GST-Dm-Relish, 3.24 z-score; with GST-Aq-NF-kB, 2.87 z-score.
As to “CCGATTAACATCAAAAAAATACCTGATGTTAATCGGGTCTTGATTCGCTTGACGCTGCTG”, the binding signal with GST-Ap-NF-kB RHD is 1.95 z-score; in experiment [1], 2.83 z-score; with GST-Dm-Relish, 5.83 z-score; with GST-Aq-NF-kB, 3.53 z-score.
Consider “CCGATTAACATCAGGACTATCCCTGATGTTAATCGGGTCTTGATTCGCTTGACGCTGCTG”, for which the binding signal in the experiment with GST-Ap-NF-kB RHD amounted to 1.82 z-score; in experiment [1], 2.61 z-score; in the experiment with GST-Dm-Relish, 1.48 z-score; with GST-Aq-NF-kB, 5.97 z-score.
For the sequence “CCGATTAACATCAGGACTTTACCTGATGTTAATCGGGTCTTGATTCGCTTGACGCTGCTG”, the binding signal with GST-Ap-NF-kB RHD came to 1.18 z-score; in experiment [1] it was 3.27 z-score; in the experiment with GST-Dm-Relish, 5.92 z-score; with GST-Aq-NF-kB it was 4.69 z-score.
The corresponding values for “CCGATTAACATCAGGGATTTTGATGATGTTAATCGGGTCTTGATTCGCTTGACGCTGCTG” are 3.17 z-score, 2.95 z-score, 4.91 z-score and 2.87 z-score.
Regarding “CCGATTAACATCAGGGATTCCACTGATGTTAATCGGGTCTTGATTCGCTTGACGCTGCTG”, the binding signal was determined as 2.72 z-score with GST-Ap-NF-kB RHD, 1.75 z-score in experiment [1], 6.88 z-score with GST-Dm-Relish and 4.11 z-score in the experiment with GST-Aq-NF-kB.
Take “CCGATTAACATCAGGAAACTACCTGATGTTAATCGGGTCTTGATTCGCTTGACGCTGCTG”: the binding signal with GST-Ap-NF-kB RHD was 1.63 z-score; in experiment [1], 2.51 z-score; with GST-Dm-Relish it was 4.48 z-score; with GST-Aq-NF-kB, 4.72 z-score.
The matching figures for “CCGATTAACATCAAAAAATACCATGATGTTAATCGGGTCTTGATTCGCTTGACGCTGCTG”: 1.11 z-score, 1.58 z-score, 4.53 z-score and 2.23 z-score.
For “CCGATTAACATCAGGAAAACACCTGATGTTAATCGGGTCTTGATTCGCTTGACGCTGCTG”, the binding signal with GST-Ap-NF-kB RHD amounted to 2.56 z-score; in experiment [1] it was 3.6 z-score; with GST-Dm-Relish it was 3.1 z-score; with GST-Aq-NF-kB it was 5.13 z-score.
For the sequence “CCGATTAACATCAGAAAATGCCCTGATGTTAATCGGGTCTTGATTCGCTTGACGCTGCTG”, the binding signal was 1.93 z-score with GST-Ap-NF-kB RHD, 2.33 z-score in experiment [1], 2.42 z-score with GST-Dm-Relish and 3.47 z-score with GST-Aq-NF-kB.
For “CCGATTAACATCAGGAACATCCCTGATGTTAATCGGGTCTTGATTCGCTTGACGCTGCTG”, the binding signal in the experiment with GST-Ap-NF-kB RHD came out at 1.46 z-score; in experiment [1], 1.39 z-score; with GST-Dm-Relish it was 1.9 z-score; with GST-Aq-NF-kB, 4.06 z-score.
The matching figures for “CCGATTAACATCAGGGGTTTAACTGATGTTAATCGGGTCTTGATTCGCTTGACGCTGCTG”: 2.44 z-score, 2.32 z-score, 3.3 z-score and 3.04 z-score.
Regarding “CCGATTAACATCAAGGACTTCCCTGATGTTAATCGGGTCTTGATTCGCTTGACGCTGCTG”, the binding signal in the experiment with GST-Ap-NF-kB RHD was 2.9 z-score; in experiment [1], 3.39 z-score; with GST-Dm-Relish, 6.91 z-score; with GST-Aq-NF-kB, 5 z-score.
For the sequence “CCGATTAACATCACGGAATTACCTGATGTTAATCGGGTCTTGATTCGCTTGACGCTGCTG”, the binding signal with GST-Ap-NF-kB RHD was found to be 1.02 z-score; in experiment [1], 1.63 z-score; with GST-Dm-Relish, 3.44 z-score; with GST-Aq-NF-kB, 3.88 z-score.
“CCGATTAACATCAAAATTCCACCTGATGTTAATCGGGTCTTGATTCGCTTGACGCTGCTG”: the binding signal with GST-Ap-NF-kB RHD amounted to 1.5 z-score; in experiment [1] it was 2.45 z-score; with GST-Dm-Relish, 1.96 z-score; with GST-Aq-NF-kB, 2.25 z-score.
The corresponding values for “CCGATTAACATCAGGGACTTACCTGATGTTAATCGGGTCTTGATTCGCTTGACGCTGCTG” are 5.1 z-score, 7 z-score, 7.96 z-score and 8.29 z-score.
Regarding “CCGATTAACATCAGGTACTTCCATGATGTTAATCGGGTCTTGATTCGCTTGACGCTGCTG”, the binding signal in the experiment with GST-Ap-NF-kB RHD is 2.51 z-score; in experiment [1], 2.6 z-score; with GST-Dm-Relish, 5.93 z-score; with GST-Aq-NF-kB it was 2.23 z-score.

The record behind these values is article PMC5700166.
